For some assays here: Measured potencies and affinities stand elsewhere.
Legend:
Design in all cases: scale not given: direction of the effect not stated beside the values
[1] = molecular target: Protein translocase subunit SecA (Escherichia coli (strain K12)) (UniProt P10408); experiment: Assay to Identify E. coli SecA ATPase Inhibitors; type: functional; conditions: 30 µM
[2] = molecular target: T1, Ubiquitin-activating enzyme e1, putative (Leishmania donovani (strain BPK282A1)) (UniProt E9BSI1); experiment: Leishmania donovani Ubiquitin Activating Enzyme (LdE1); type: functional; conditions: 30 µM
T1 sequence (whole entry): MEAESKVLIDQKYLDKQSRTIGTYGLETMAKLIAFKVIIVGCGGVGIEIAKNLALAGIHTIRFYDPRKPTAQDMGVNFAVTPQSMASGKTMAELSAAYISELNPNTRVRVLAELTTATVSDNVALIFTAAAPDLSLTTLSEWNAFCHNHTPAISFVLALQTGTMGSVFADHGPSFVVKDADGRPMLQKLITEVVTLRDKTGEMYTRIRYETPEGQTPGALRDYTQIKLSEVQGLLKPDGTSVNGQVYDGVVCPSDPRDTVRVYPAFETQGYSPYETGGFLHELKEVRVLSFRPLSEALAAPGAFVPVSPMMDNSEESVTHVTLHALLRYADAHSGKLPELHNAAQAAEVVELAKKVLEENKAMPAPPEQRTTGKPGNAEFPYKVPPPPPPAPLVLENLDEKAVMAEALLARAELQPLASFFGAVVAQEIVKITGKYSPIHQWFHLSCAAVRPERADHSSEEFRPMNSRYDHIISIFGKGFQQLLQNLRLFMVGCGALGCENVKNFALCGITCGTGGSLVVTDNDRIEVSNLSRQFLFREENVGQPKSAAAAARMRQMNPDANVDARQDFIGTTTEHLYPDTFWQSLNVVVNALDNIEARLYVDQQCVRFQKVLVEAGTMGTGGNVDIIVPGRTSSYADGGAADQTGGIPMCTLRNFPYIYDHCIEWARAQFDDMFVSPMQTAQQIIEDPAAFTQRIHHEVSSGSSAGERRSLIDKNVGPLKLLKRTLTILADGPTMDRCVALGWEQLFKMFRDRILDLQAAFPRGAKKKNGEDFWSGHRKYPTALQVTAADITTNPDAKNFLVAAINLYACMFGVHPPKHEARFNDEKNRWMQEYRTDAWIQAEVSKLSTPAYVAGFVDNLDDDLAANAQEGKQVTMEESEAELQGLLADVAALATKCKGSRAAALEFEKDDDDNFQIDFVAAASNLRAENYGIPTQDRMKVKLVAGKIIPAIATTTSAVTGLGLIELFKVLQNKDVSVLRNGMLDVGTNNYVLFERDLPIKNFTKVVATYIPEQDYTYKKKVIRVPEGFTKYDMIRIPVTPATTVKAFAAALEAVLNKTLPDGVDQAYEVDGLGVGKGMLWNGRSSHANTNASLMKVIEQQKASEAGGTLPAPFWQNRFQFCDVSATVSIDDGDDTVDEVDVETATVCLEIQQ

[3] = molecular target: AMP-activated protein kinase, AMPK (Homo sapiens) (UniProt P54646+O43741+P54619+Q9UGJ0+Q9Y478+Q13131+Q9UGI9); experiment: AMP-dependent Kinase enzyme assay. An in vitro enzyme assay that detects ADP turnover that is directly proportional to AMPK activity. This uses naive AMPK that is activated during the assay with MK-8722; type: functional; conditions: 30 µM
[4] = molecular target: Sialic acid-binding Ig-like lectin 9 (Homo sapiens) (UniProt Q9Y336); experiment: Hs-Siglec9 ALPHAscreen SOP 20170721; conditions: 10 µM
Chain of Sialic acid-binding Ig-like lectin 9 (Homo sapiens) (Q9Y336 whole entry): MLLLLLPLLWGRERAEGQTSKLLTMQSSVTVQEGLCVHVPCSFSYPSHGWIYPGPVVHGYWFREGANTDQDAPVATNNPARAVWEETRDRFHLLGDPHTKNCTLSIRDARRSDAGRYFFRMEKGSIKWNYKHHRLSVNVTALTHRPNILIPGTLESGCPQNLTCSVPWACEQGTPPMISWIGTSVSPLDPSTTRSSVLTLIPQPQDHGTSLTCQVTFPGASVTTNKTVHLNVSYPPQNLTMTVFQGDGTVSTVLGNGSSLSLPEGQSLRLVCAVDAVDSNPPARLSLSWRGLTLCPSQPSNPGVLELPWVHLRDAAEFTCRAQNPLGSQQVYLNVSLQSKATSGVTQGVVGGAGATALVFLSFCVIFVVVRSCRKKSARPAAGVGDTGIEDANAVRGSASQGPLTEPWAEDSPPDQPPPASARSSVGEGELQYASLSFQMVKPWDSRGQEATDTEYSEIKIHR

[5] = system: Trypanosoma cruzi; experiment: Trypanosoma cruzi phosphomannomutase and mannose-1-phosphate guanylyltransferase assay; type: functional; conditions: 10 µM
[6] = molecular target: T2, Arginase-2, mitochondrial (Homo sapiens) (UniProt P78540); experiment: in vitro enzyme assay to detect the production of urea directly proportional to the activity of Arginase II; type: functional; conditions: 33.3 µM; also: in the data most compounds retested in dose-response had high values
T2 sequence (whole entry): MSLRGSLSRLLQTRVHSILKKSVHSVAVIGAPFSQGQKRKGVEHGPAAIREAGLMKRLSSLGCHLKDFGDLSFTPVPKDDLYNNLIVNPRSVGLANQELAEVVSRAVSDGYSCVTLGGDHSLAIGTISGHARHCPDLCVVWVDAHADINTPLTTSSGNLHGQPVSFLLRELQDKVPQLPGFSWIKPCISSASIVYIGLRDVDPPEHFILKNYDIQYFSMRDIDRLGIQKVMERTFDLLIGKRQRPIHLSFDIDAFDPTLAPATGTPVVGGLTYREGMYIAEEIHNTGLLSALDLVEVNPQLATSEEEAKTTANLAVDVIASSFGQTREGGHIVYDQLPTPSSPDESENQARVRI

[7] = molecular target: T3, Proteasome subunit beta (Trypanosoma cruzi) (UniProt O96673); experiment: Trypanosoma cruzi proteasome chymotrypsin-like activity (TcProtChymo) assay.; also: in the data most compounds retested in dose-response had high values; type: functional; conditions: 9.37 µM
T3 sequence (whole entry): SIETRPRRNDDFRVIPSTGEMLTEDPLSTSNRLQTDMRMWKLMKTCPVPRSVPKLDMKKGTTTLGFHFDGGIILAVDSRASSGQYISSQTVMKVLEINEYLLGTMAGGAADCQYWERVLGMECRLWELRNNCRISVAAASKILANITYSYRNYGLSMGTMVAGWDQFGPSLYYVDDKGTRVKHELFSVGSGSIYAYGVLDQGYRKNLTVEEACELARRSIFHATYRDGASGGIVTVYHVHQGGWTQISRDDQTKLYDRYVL

[8] = species on record: Homo sapiens; experiment: To identify inhibition of the IFN signalling (Jak-Stat) pathway via expression of an eGFP reporter gene under the control of an IFN-stimulated response element (ISRE) containing MxA promoter.; type: functional; conditions: 30 µM
[9] = molecular target: T4, Tyrosyl-tRNA synthetase, putative (Trypanosoma cruzi (strain CL Brener)) (UniProt Q4DSP6); experiment: Trypanosoma cruzi tyrosyl tRNA synthetase (TcYRS) _High Tyrosine SOP; type: functional; conditions: 30 µM; also: in the data most compounds retested in dose-response had high values
T4 sequence (whole entry): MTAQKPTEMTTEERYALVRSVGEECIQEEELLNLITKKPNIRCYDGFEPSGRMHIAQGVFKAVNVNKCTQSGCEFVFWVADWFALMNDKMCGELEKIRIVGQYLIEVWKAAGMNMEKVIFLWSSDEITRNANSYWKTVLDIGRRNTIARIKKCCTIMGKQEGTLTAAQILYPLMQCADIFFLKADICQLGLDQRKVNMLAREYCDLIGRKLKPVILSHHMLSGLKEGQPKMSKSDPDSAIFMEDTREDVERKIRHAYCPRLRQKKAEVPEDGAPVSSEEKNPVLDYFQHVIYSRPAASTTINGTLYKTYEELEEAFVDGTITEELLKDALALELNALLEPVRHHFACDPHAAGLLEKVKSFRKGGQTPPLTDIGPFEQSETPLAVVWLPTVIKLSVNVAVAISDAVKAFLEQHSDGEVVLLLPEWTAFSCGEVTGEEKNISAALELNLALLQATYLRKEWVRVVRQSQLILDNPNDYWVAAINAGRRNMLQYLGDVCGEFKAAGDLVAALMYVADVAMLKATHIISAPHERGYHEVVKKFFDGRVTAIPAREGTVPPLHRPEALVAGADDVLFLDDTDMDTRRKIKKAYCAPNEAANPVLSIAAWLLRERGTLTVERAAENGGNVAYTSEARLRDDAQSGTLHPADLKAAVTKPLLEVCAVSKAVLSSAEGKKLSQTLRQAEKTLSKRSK

[10] = molecular target: T4, Tyrosyl-tRNA synthetase, putative (Trypanosoma cruzi (strain CL Brener)); experiment: Trypanosoma cruzi tyrosyl tRNA synthetase (TcYRS) SOP; type: functional; conditions: 30 µM
[11] = molecular target: Chromo domain-containing protein 1 (Saccharomyces cerevisiae (strain ATCC 204508 / S288c) (Baker's yeast)) (UniProt P32657); experiment: ScCHD-1 Enzyme Inhibition Assay; type: functional; conditions: 30 µM; also: in the data most compounds retested in dose-response had high values
Chain of Chromo domain-containing protein 1 (Saccharomyces cerevisiae (strain ATCC 204508 / S288c) (Baker's yeast)) (P32657 whole entry, the tested form may be a part): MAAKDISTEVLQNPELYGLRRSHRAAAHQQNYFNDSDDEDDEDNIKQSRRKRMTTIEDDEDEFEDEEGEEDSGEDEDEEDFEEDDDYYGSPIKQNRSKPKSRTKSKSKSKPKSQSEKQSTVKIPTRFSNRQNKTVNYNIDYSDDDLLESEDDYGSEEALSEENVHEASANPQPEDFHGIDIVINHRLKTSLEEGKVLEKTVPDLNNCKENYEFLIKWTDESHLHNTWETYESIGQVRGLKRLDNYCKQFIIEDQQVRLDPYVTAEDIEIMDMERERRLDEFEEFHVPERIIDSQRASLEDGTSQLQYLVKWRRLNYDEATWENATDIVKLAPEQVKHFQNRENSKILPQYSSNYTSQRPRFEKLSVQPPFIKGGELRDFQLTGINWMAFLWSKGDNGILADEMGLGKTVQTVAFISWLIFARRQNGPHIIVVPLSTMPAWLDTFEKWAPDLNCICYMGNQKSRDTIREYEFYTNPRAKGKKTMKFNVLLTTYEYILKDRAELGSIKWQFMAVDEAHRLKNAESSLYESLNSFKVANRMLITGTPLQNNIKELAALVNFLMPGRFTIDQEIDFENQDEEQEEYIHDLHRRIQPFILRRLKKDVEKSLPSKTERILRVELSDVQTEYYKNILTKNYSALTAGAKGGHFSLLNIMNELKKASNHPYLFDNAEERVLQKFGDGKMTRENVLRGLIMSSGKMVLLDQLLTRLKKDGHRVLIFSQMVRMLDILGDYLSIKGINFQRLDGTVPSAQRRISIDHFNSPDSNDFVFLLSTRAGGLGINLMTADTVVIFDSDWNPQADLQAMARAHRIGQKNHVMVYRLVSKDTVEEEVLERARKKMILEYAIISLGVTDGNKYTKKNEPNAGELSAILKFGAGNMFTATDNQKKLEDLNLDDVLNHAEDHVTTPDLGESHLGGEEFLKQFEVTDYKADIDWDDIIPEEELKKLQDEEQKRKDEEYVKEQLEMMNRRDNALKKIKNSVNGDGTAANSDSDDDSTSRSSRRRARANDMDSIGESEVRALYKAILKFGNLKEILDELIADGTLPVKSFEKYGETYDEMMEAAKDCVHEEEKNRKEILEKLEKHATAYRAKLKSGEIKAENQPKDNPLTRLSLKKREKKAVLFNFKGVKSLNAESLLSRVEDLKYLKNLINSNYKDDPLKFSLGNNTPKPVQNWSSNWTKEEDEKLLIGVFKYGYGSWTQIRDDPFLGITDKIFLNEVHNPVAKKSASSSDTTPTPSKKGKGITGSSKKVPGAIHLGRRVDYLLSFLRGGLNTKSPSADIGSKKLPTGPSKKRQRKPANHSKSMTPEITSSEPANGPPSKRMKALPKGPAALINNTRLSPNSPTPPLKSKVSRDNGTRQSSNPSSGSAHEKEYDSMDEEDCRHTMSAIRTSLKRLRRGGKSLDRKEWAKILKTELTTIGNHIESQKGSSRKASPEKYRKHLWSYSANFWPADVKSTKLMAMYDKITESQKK

Chain of Protein translocase subunit SecA (Escherichia coli (strain K12)) (P10408 whole entry): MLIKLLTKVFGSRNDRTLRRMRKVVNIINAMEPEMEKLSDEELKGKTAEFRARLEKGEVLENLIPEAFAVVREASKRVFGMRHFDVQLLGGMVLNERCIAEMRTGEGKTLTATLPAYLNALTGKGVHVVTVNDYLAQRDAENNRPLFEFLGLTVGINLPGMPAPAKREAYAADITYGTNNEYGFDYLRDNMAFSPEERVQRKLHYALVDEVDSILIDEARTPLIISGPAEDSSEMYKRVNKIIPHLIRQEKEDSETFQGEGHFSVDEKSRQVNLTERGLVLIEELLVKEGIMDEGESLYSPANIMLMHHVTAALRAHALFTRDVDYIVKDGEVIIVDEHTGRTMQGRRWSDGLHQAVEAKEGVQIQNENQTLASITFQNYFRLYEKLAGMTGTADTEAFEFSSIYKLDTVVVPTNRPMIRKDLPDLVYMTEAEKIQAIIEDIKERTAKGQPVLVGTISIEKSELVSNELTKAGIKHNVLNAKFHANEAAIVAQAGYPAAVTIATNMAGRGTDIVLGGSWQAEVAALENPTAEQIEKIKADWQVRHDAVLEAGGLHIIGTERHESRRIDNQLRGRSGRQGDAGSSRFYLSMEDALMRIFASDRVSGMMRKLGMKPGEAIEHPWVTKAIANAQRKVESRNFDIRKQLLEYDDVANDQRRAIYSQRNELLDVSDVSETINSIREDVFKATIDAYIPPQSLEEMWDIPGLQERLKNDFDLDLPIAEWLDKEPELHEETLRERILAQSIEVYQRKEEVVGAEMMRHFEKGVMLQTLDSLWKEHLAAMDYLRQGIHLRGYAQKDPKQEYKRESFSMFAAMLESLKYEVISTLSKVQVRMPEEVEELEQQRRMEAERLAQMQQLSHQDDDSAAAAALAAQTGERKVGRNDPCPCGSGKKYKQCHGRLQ

Row | Structure (SMILES) | Percent Effect [1] | Percent Effect [2] | Percent Effect [3] | Percent Effect [4] | Percent Effect [5] | Percent Effect [6] | Percent Effect [7] | Percent Effect [8] | Percent Effect [9] | Percent Effect [10] | Percent Effect [11]
1 | COCCCC(=O)NS(=O)(=O)c1ccc2c(c1)OCCCO2 | -3.41% | 5.26% | -3.3% | 9.85% | -7.94% | 5.75% | -0.0846% | 0.992% | 0.493% | -1.24% | 4.1%
2 | O=C(Nc1cnccn1)[C@H]1COC[C@H]2CN(C3CCCC3)C[C@H]21 | -0.257% | 2.7% | -0.6% | 0.701% | 4.88% | 2.92% | -0.0845% | -10.3% | 3.96% | -1.22% | -1.78%
3 | COC(=O)C(c1cc(F)ccc1F)N(C)C(=O)c1ccnc(C)n1 (stereo not given) | -4.44% | -46.8% | 8.88% | 3.63% | -2.77% | 0.645% | 1.72% | 18.2% | 7.29% | 15.2% | -3.25%
4 | CCc1n[nH]c(C2CN(C(=O)c3cnc(C)s3)CCO2)n1 (stereo not given) | -5.53% | 12.7% | -5.15% | 12.5% | 5% | -1.9% | -3.03% | -0.688% | 3.45% | 8.86% | -5.66%
5 | CC(=O)N1CCOC(c2cc(N3CC(O)C3)nc(C)n2)C1 (stereo not given) | -3.22% | 5.33% | 11% | -2.94% | 0.394% | 2.1% | 11.2% | 0.425% | 5.32% | 16.7% | -2.41%
6 | CC(C)COCC1CN(Cc2ccc3c(c2)OCO3)Cc2ncn(C)c21 (stereo not given) | -6.14% | -5.41% | 10.1% | 2.92% | -1.17% | -3.75% | 2.11% | 29.9% | 3.96% | 3.66% | 0.344%
7 | O=C(Cc1csc(-c2ccco2)n1)N1CCN(c2cnccn2)CC1 | -3.21% | 13.9% | -1.6% | 4.73% | 0.718% | -1.94% | 17.5% | 13.5% | 11.5% | 22.8% | -30.1%
8 | O=S(=O)(c1ccccc1)N1CCN(CCn2ccnc2)CC1 | -6.59% | 2.74% | -6.09% | -6.85% | 0.979% | 3.64% | 7.28% | 6.13% | 6.45% | 7.5% | -3.52%
9 | O=c1[nH]c(CN(Cc2ccco2)C2CCCC2)nc2ccccc12 | -2.15% | 18.2% | 7.19% | 1.72% | 3.75% | 0.712% | 10.5% | 26.1% | 8.74% | 24.4% | -9.34%
10 | CN(Cc1cnn(C)c1)C(=O)NC1CCN(c2ncccn2)CC1 | -7.21% | 13% | 1.2% | -4.13% | -10.7% | -0.356% | 6.25% | 25.2% | 1.94% | 2.44% | -8.45%
